Source: PubChem BioAssay (NCI)
Several values for one entry are separate records, joined by “and”; a condition that tells them apart may be missing. Equal values may be shown once. About 83,000 compounds went through this panel and 20% of them were active in at least one assay; those are over-represented in the sample as a whole.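 Percent growth is the endpoint: 0 to 100 indicates growth inhibition (40 means 60% inhibition), 0 means no net growth, and negative values indicate cell death.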 Unmarked numbers belong to inactive results. Activity calls are given as the source filed them. How the source made its calls: active means growth percent below 10; inactive means the rest.

What was measured:
Assay in all cases: NCI-60 one-dose screen, 48 h (100 = growth as untreated, 0 = no growth, -100 = all killed)
NCI-H460 lung = details: 10 µM unless noted
786-0 renal = details: 10 µM unless noted
DU-145 prostate = details: 10 µM unless noted
MDA-MB-231 breast = details: 10 µM unless noted
SF-268 CNS = details: 10 µM unless noted
SF-539 CNS = details: 10 µM unless noted
HCT-15 colon = details: 10 µM
HT29 colon = details: 10 µM unless noted
SNB-19 CNS = details: 10 µM unless noted
UACC-62 melanoma = details: 10 µM unless noted
SK-MEL-28 melanoma = details: 10 µM unless noted
SN12C renal = details: 10 µM unless noted
UO-31 renal = details: 10 µM unless noted
HL-60(TB) leukemia = details: 10 µM unless noted
T-47D breast = details: 10 µM unless noted
MDA-MB-435 melanoma = details: 10 µM unless noted
SW-620 colon = details: 10 µM unless noted
MCF7 breast = details: 10 µM unless noted
KM12 colon = details: 10 µM unless noted
TK-10 renal = details: 10 µM unless noted

Question: With `CC(C)Nc1ccc(Nc2ccccc2)cc1` as the molecule, how does the growth (NCI-H460 lung) read?
Answer: 11%

Question: What about the growth (786-0 renal) of the same molecule?
Answer: 51.8%

Question: What about the growth (DU-145 prostate) of the same molecule?
Answer: 38.7%

Question: What about the growth (MDA-MB-231 breast) of the same molecule?
Answer: 25.5%

Question: What about the growth (SF-268 CNS) of the same molecule?
Answer: 32.8%

Question: And the growth (SF-539 CNS)?
Answer: 26.1%

Question: What about the growth (HCT-15 colon) of the same molecule?
Answer: 84.3%

Question: What about the growth (HT29 colon) of the same molecule?
Answer: 7.96% (active)

Question: And the growth (SNB-19 CNS)?
Answer: 33.7%

Question: What about the growth (UACC-62 melanoma) of the same molecule?
Answer: 65%

Question: And the growth (SK-MEL-28 melanoma)?
Answer: 85.1%

Question: And the growth (SN12C renal)?
Answer: 19.8%

Question: What about the growth (UO-31 renal) of the same molecule?
Answer: 83.1%

Question: What about the growth (HL-60(TB) leukemia) of the same molecule?
Answer: 69.3%

Question: What about the growth (T-47D breast) of the same molecule?
Answer: 42.9%

Question: What about the growth (MDA-MB-435 melanoma) of the same molecule?
Answer: 23%

Question: What about the growth (SW-620 colon) of the same molecule?
Answer: 33.8%

Question: And the growth (MCF7 breast)?
Answer: 32%

Question: And the growth (KM12 colon)?
Answer: 27.6%

Question: For `OC1(c2ccc(Cl)cc2Cl)c2ccccc2C2=NCCN21` (stereo not given), which growth (NCI-H460 lung) is on record?
Answer: 105%

Question: What about the growth (786-0 renal) of the same molecule?
Answer: 87.9%

Question: And the growth (DU-145 prostate)?
Answer: 109%

Question: What about the growth (MDA-MB-231 breast) of the same molecule?
Answer: 85.2%

Question: And the growth (SF-268 CNS)?
Answer: 103%

Question: And the growth (SF-539 CNS)?
Answer: 102%

Question: And the growth (HCT-15 colon)?
Answer: 101%

Question: And the growth (HT29 colon)?
Answer: 92.2%

Question: What about the growth (SNB-19 CNS) of the same molecule?
Answer: 101%

Question: What about the growth (UACC-62 melanoma) of the same molecule?
Answer: 94%

Question: And the growth (SK-MEL-28 melanoma)?
Answer: 111%

Question: What about the growth (SN12C renal) of the same molecule?
Answer: 92.4%

Question: What about the growth (UO-31 renal) of the same molecule?
Answer: 82.1%

Question: What about the growth (TK-10 renal) of the same molecule?
Answer: 76.6%

Question: What about the growth (HL-60(TB) leukemia) of the same molecule?
Answer: 63.3%

Question: What about the growth (T-47D breast) of the same molecule?
Answer: 93.3%

Question: What about the growth (MDA-MB-435 melanoma) of the same molecule?
Answer: 98%

Question: What about the growth (SW-620 colon) of the same molecule?
Answer: 92.7%

Question: And the growth (MCF7 breast)?
Answer: 96.4%

Question: What about the growth (KM12 colon) of the same molecule?
Answer: 101%

Question: For `CCCCCN(CCCCC)CC(O)c1ccc(C)c(Cl)c1` (stereo not given), which growth (NCI-H460 lung) is on record?
Answer: 101%

Question: And the growth (786-0 renal)?
Answer: 98.2%

Question: And the growth (DU-145 prostate)?
Answer: 118%

Question: What about the growth (MDA-MB-231 breast) of the same molecule?
Answer: 97.4%

Question: What about the growth (SF-268 CNS) of the same molecule?
Answer: 106%

Question: What about the growth (SF-539 CNS) of the same molecule?
Answer: 101%

Question: What about the growth (HCT-15 colon) of the same molecule?
Answer: 99.9%

Question: And the growth (HT29 colon)?
Answer: 79%

Question: And the growth (SNB-19 CNS)?
Answer: 98%

Question: What about the growth (UACC-62 melanoma) of the same molecule?
Answer: 90.5%

Question: And the growth (SK-MEL-28 melanoma)?
Answer: 96.6%

Question: And the growth (SN12C renal)?
Answer: 101%

Question: And the growth (UO-31 renal)?
Answer: 88.3%

Question: What about the growth (TK-10 renal) of the same molecule?
Answer: 98.5%

Question: What about the growth (HL-60(TB) leukemia) of the same molecule?
Answer: 116%

Question: And the growth (T-47D breast)?
Answer: 91.2%

Question: What about the growth (MDA-MB-435 melanoma) of the same molecule?
Answer: 104%

Question: What about the growth (SW-620 colon) of the same molecule?
Answer: 103%

Question: What about the growth (MCF7 breast) of the same molecule?
Answer: 95.5%

Question: What about the growth (KM12 colon) of the same molecule?
Answer: 105%

Question: Which results are given for `CC12CC[C@H](O)C=C1/C(=N/O)CC1C2CCC2(C)C1CC[C@@H]2O` (stereo not given in full)?
Answer: growth (786-0 renal): 80.1%; growth (MDA-MB-231 breast): 108%; growth (SF-539 CNS): 100%; growth (HCT-15 colon): 97.9%; growth (HT29 colon): 98%; growth (SNB-19 CNS): 104%; growth (UACC-62 melanoma): 94.3%; growth (SK-MEL-28 melanoma): 103%; growth (SN12C renal): 104%; growth (UO-31 renal): 66.2%; growth (TK-10 renal): 102%; growth (T-47D breast): 77.6%; growth (MDA-MB-435 melanoma): 90.7%; growth (MCF7 breast): 85.6%

Question: For `N#CCN1C(=O)C(CCC(N)=O)N=C(c2ccc(O)cc2)c2cc(Cl)ccc21` (stereo not given), which growth (UACC-62 melanoma) is on record?
Answer: 91.5% [30 µM]

Question: And the growth (TK-10 renal)?
Answer: 98.2% [30 µM]

Question: What about the growth (MCF7 breast) of the same molecule?
Answer: 93.4% [30 µM]

Question: How did the growth (HL-60(TB) leukemia) turn out when `COc1ccc(NC(=O)c2ccc3c(c2)nc(-c2ccc(Cl)cc2)n3-c2cc(C(C)(C)C)[nH]n2)cc1` was run?
Answer: 96.8%

Question: What does the source list for `CCOC(=O)C1C(c2ccccc2)C2(C#N)C(=N)OC1(C)C2(C#N)C#N` (stereo not given)?
Answer: growth (UACC-62 melanoma): -70.2% [100 µM] (active) and -92.1% [100 µM] (active); growth (TK-10 renal): -32.2% [100 µM] (active) and -95.8% [100 µM] (active); growth (MCF7 breast): -22.3% [100 µM] (active) and -82.1% [100 µM] (active)

Question: For `CCC[CH2][Sn]1([CH2]CCC)[O]C(=O)c2cccc([N+](=O)[O-])c2C(=O)[O]1`, which growth (NCI-H460 lung) is on record?
Answer: -5.56% (active)

Question: What about the growth (786-0 renal) of the same molecule?
Answer: -97.3% (active)

Question: What about the growth (DU-145 prostate) of the same molecule?
Answer: -96.7% (active)

Question: What about the growth (MDA-MB-231 breast) of the same molecule?
Answer: -89.1% (active)

Question: What about the growth (SF-268 CNS) of the same molecule?
Answer: -90.1% (active)

Question: And the growth (SF-539 CNS)?
Answer: -99.5% (active)

Question: What about the growth (HCT-15 colon) of the same molecule?
Answer: -85.5% (active)

Question: And the growth (HT29 colon)?
Answer: -75% (active)

Question: What about the growth (SNB-19 CNS) of the same molecule?
Answer: -92.8% (active)

Question: And the growth (UACC-62 melanoma)?
Answer: -88.3% (active)

Question: And the growth (SK-MEL-28 melanoma)?
Answer: -93.3% (active)

Question: And the growth (SN12C renal)?
Answer: -83.4% (active)

Question: What about the growth (UO-31 renal) of the same molecule?
Answer: -100% (active)

Question: And the growth (TK-10 renal)?
Answer: -95.7% (active)

Question: And the growth (HL-60(TB) leukemia)?
Answer: -48.2% (active)

Question: And the growth (T-47D breast)?
Answer: -76.3% (active)

Question: What about the growth (MDA-MB-435 melanoma) of the same molecule?
Answer: -99.2% (active)

Question: What about the growth (SW-620 colon) of the same molecule?
Answer: -54.6% (active)

Question: What about the growth (MCF7 breast) of the same molecule?
Answer: -99% (active)

Question: And the growth (KM12 colon)?
Answer: -83.9% (active)

Question: `CCOC(=O)NNC(=S)Nc1ccccc1` was tested. Which growth (HL-60(TB) leukemia) did it give?
Answer: 106%

Question: Which growth (HL-60(TB) leukemia) does the source give for `COc1ccc(Cn2cc3c(c2-c2ccc(O)cc2)CCc2cnoc2-3)cc1` here?
Answer: 4.87% (active)

Question: With `CCCCCN1C(=O)C(CO)N=C(c2cccc(O)c2)c2ccccc21` (stereo not given) as the molecule, how does the growth (UACC-62 melanoma) read?
Answer: 81.1% [30 µM]

Question: What about the growth (TK-10 renal) of the same molecule?
Answer: 91% [30 µM]

Question: And the growth (MCF7 breast)?
Answer: 91.1% [30 µM]

Question: How did the growth (NCI-H460 lung) turn out when `NC(=O)C(Cl)Cl` was run?
Answer: 100%

Question: What about the growth (786-0 renal) of the same molecule?
Answer: 107%

Question: And the growth (DU-145 prostate)?
Answer: 108%

Question: And the growth (MDA-MB-231 breast)?
Answer: 111%

Question: And the growth (SF-268 CNS)?
Answer: 102%

Question: What about the growth (SF-539 CNS) of the same molecule?
Answer: 107%

Question: What about the growth (HCT-15 colon) of the same molecule?
Answer: 97.6%

Question: What about the growth (HT29 colon) of the same molecule?
Answer: 116%

Question: And the growth (SNB-19 CNS)?
Answer: 99.2%

Question: And the growth (UACC-62 melanoma)?
Answer: 105%

Question: And the growth (SK-MEL-28 melanoma)?
Answer: 112%

Question: What about the growth (SN12C renal) of the same molecule?
Answer: 104%

Question: And the growth (UO-31 renal)?
Answer: 94.6%

Question: What about the growth (TK-10 renal) of the same molecule?
Answer: 98.7%

Question: What about the growth (HL-60(TB) leukemia) of the same molecule?
Answer: 80.8%

Question: What about the growth (T-47D breast) of the same molecule?
Answer: 103%

Question: And the growth (MDA-MB-435 melanoma)?
Answer: 103%

Question: What about the growth (SW-620 colon) of the same molecule?
Answer: 113%

Question: What about the growth (MCF7 breast) of the same molecule?
Answer: 92.8%

Question: And the growth (KM12 colon)?
Answer: 110%
